PINK1 modulator: modulators of PINK1 expression; PINK1 immunofluorescence, high-content cytometry, 24 h; 410,000 compounds, 0.2% hits; AID 624263; Potency, µM (top dose mostly 76.6 µM), for inactives: at the highest dose activation (PINK1 increase), hits mostly activators; active = well fitted activation curve with a large enough effect; inconclusive = small, poorly fitted or top-dose-only effect; cell line not stated here; note: % of control where 0% means no effect; nearly all actives have a fitted effect of over 65% in size
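Compound titrations (5 concentrations, 24 h) on a stable cell line; DMSO and CCCP controls. Endpoint: fixed-cell PINK1 immunofluorescence with mitochondrial, cell and nuclear markers, scanned by microplate cytometer.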
KB-3-1 cytotox: kills parental KB-3-1 adenocarcinoma cells; KB-3-1 viability, CellTiter-Glo ATP luminescence, 72 h; AID 1347075; 400,000 compounds, 1.4% hits; Potency, µM (top dose mostly 46.1 µM), usual class: cytotoxic; note: % is set by controls: 0 for no effect and ±100 for the full control effect; nearly all actives have a fitted effect of over 60% in size
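Here the drug-naive KB-3-1 line serves as comparator for MDR sub-line selectivity; cells received compound titrations, 72 h at 37 °C, then CellTiter-Glo readout.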
SW480 rereplic: induces DNA re-replication in SW480 colon adenocarcinoma cells. SW480 DNA re-replication, Hoechst DNA content imaging, 48 h. Potency, µM (doses to about 46.1 µM), inactives show at the highest dose re-replication activation, actives largely listed as activators. 340,000 compounds, 1.8% hits; note: % of control where 0% means no effect; nearly all actives have a fitted effect of over 55% in size
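Readout is total intensity of Hoechst-stained nuclei, excited at 405 nm and collected at 500-530 nm. Compound treatment lasted 48 hr at 37 C in 5% CO2 before staining.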
MCF10A rereplic: inducers of DNA re-replication in MCF 10A breast cells; Potency, µM (top dose mostly 46.1 µM), for the others: top-dose activity, positive = re-replication, most hits filed as activators; MCF 10A DNA re-replication, Hoechst nuclear intensity, 48 h; 350,000 compounds, 2.9% hits; note: % of control where 0% means no effect; nearly all actives have a fitted effect of over 50% in size
ALOX12 inh: inhibitors of human 12S-lipoxygenase ALOX12 | P18054 | purified 12hLO, xylenol orange hydroperoxide absorbance | Potency, µM (titrated, usually from 108 µM), without a hit: at the highest dose activity change, negative = inhibition, hits mostly inhibitors | 580,000 compounds, 1.1% hits | AID 1671190; note: % is set by controls: 0 for no effect and ±100 for the full control effect
Target sequence (P18054 whole entry, looked up): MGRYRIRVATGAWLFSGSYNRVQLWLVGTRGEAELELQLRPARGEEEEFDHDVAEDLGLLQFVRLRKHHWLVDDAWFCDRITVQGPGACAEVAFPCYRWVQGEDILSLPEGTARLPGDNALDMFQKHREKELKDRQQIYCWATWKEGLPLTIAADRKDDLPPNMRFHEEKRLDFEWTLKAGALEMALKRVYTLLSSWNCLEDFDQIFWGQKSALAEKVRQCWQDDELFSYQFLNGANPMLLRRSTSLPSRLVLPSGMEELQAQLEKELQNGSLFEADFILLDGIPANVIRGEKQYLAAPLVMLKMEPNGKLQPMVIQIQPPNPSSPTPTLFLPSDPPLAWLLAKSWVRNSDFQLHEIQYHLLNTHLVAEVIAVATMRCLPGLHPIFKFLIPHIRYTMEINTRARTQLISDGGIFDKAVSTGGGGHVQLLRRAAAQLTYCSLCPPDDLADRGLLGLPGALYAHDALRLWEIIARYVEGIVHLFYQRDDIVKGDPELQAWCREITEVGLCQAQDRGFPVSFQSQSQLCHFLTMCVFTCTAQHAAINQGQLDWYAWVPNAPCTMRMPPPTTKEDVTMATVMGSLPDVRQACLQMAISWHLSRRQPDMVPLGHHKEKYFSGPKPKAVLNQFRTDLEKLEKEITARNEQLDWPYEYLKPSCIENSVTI
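Purified human 12hLO at 150 nM in 25 mM Hepes, 0.01% Triton X-100, pH 7.0, preincubated 15 min at room temperature with compound. Reaction started with 40 uM arachidonic acid, 30 min at room temperature. Hydroperoxide measured by Fe-xylenol orange, 573/405 nm absorbance ratio.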
KB-V1 MDR tox: KB-V1 MDR subline cytotoxicity; AID 1347076; 400,000 compounds, 3.4% hits; KB-V1 MDR cells viability, CellTiter-Glo, 72 h; Potency, µM (top dose mostly 46.1 µM), hits mostly cytotoxic; note: % is set by controls: 0 for no effect and ±100 for the full control effect; nearly all actives have a fitted effect of over 60% in size
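In this primary screen, KB-V1 cells overexpressing P-gp are incubated with library compounds (lowest to highest concentration) for 72 h at 37 degrees C before a luminescent ATP viability read.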
* marks the source's active call; other numbers are inactive results; [ ] = remark or other dose. Rows were chosen to be rich in hits. Some 5.8% of all compounds tested hit in one or more screens of this group. Unless noted, calls come from the whole dose curve; as a rule, active = well fitted curve in the direction sought with a large enough effect; inconclusive = small, poorly fitted or top-dose-only effect, or another doubt; inactive = no such curve, though single readings can be large; an effect the other way counts as inactive or inconclusive. Potency is the fitted concentration of half-maximal effect.

Results for Cn1c(=O)c2[nH]c(CCC3CCCC3)nc2n(C)c1=O ?
PINK1 modulator: -3%; KB-3-1 cytotox: inactive; SW480 rereplic: -2%; MCF10A rereplic: -2%; ALOX12 inh: -4%; KB-V1 MDR tox: 23µM*

Results for COCCCNCCCOc1ccc(C(C)(C)c2ccccc2)cc1 ?
PINK1 modulator: inconclusive; KB-3-1 cytotox: inactive; SW480 rereplic: inconclusive; MCF10A rereplic: 15%; ALOX12 inh: inconclusive; KB-V1 MDR tox: inconclusive

What do the screens show for `CCOCCCNc1oc(-c2ccc(S(=O)(=O)N3CCCC3)cc2)nc1C#N`?
ALOX12 inh: 7%

Results for CCN(CC)/C(Sc1ccccc1)=C(/C(Cl)=C(Cl)Cl)[N+](=O)[O-] ?
PINK1 modulator: 0%; KB-3-1 cytotox: inactive; SW480 rereplic: -4%; MCF10A rereplic: -12%; ALOX12 inh: 7.9µM*; KB-V1 MDR tox: inactive

Results for COc1ccc(C(=O)c2sc(Nc3ccccc3)c(C(N)=O)c2N)cc1 ?
ALOX12 inh: 16µM*

What do the screens show for `COc1cc(C)cc(OC)c1OCC(=O)Nc1cc(C)on1`?
PINK1 modulator: 1%; KB-3-1 cytotox: inactive; SW480 rereplic: -5%; MCF10A rereplic: -2%; ALOX12 inh: -8%; KB-V1 MDR tox: 21µM*

What do the screens show for `c1ccc(-c2c[n+]3c(n2-c2ccccc2)CCC3)cc1`?
PINK1 modulator: 0%; KB-3-1 cytotox: inconclusive; SW480 rereplic: 2%; MCF10A rereplic: 15%; ALOX12 inh: 0%; KB-V1 MDR tox: inactive

How did S=C(Nc1ccc(Cl)cc1)NC1CCCCC1 do in these assays?
PINK1 modulator: inconclusive; KB-3-1 cytotox: inactive; SW480 rereplic: -46%; MCF10A rereplic: -2%; ALOX12 inh: 1%; KB-V1 MDR tox: inactive

How did COc1ccccc1C(=O)N1CCc2nc(C3CC3)nc(-c3ccc(Cl)cc3)c2C1 do in these assays?
ALOX12 inh: 45µM*

Results for CS(=O)(=O)c1cccc(C(=O)N2CCN(C(=O)c3ccccc3)CC2)c1 ?
ALOX12 inh: 23%

How did O=C(Nc1nc(-c2ccc(Cl)s2)cs1)c1ccncc1 do in these assays?
PINK1 modulator: -4%[38.3 µM]; KB-3-1 cytotox: inconclusive; SW480 rereplic: -3%; MCF10A rereplic: 2%; ALOX12 inh: -5%; KB-V1 MDR tox: 6.5µM*

How did O=C(O)c1nn(CC(=O)N(CCc2ccccc2)Cc2ccccc2)c(=O)c2ccccc12 do in these assays?
ALOX12 inh: -52%

How did COc1ccc(C2Nc3ccccc3C(=O)N2Cc2ccco2)cc1COc1c(C)cccc1C (stereo unspecified) do in these assays?
PINK1 modulator: 1%; KB-3-1 cytotox: 16µM*; KB-V1 MDR tox: inactive

Results for O=C(NCCOc1ccccc1F)c1cccc(S(=O)(=O)N2CCN(c3ccccc3)CC2)c1 ?
PINK1 modulator: 2%; KB-3-1 cytotox: inactive; SW480 rereplic: inconclusive; MCF10A rereplic: 0%; ALOX12 inh: 1%; KB-V1 MDR tox: 13µM*

How did Cc1ccc(C=Nc2ccc(C(C)C)cc2)s1 do in these assays?
ALOX12 inh: 7%

Results for CCN(CC)c1ccc(NC(=O)c2ccccc2Br)cc1S(=O)(=O)Nc1ccccc1OC ?
PINK1 modulator: 1%; KB-3-1 cytotox: inactive; SW480 rereplic: 0%; MCF10A rereplic: 10%; ALOX12 inh: 35µM*; KB-V1 MDR tox: inconclusive

What do the screens show for `Cc1ccccc1-c1nc(C#N)c(NCCCN(C)C)o1`?
ALOX12 inh: -4%

What do the screens show for `COC(=O)Cc1ccc(NC(=S)Nc2cccc(C)n2)cc1`?
PINK1 modulator: 1%; KB-3-1 cytotox: inconclusive; SW480 rereplic: -8%; MCF10A rereplic: -7%; ALOX12 inh: inconclusive; KB-V1 MDR tox: 21µM*

What do the screens show for `Fc1ccc(-c2noc(-c3ccc[nH]3)n2)cc1`?
ALOX12 inh: 8%

Results for COc1ccc(C(=O)Nn2c(SCC(=O)c3ccc(Cl)cc3)nc3ccccc3c2=O)cc1 ?
PINK1 modulator: 2%[38.3 µM]; KB-3-1 cytotox: inactive; SW480 rereplic: -4%; MCF10A rereplic: 18%; ALOX12 inh: -5%; KB-V1 MDR tox: 5.8µM*

Results for COC(=O)C1=C(C)N(c2cccc(OC)c2)C(=O)/C1=C\c1ccco1 ?
PINK1 modulator: 3%; KB-3-1 cytotox: inactive; SW480 rereplic: -1%; MCF10A rereplic: -3%; ALOX12 inh: inconclusive; KB-V1 MDR tox: inactive

What do the screens show for `c1ccc2nc3c(nc2c1)[nH]c1ccccc13`?
PINK1 modulator: -1%; KB-3-1 cytotox: inactive; SW480 rereplic: 12%; MCF10A rereplic: 28%; ALOX12 inh: 7%; KB-V1 MDR tox: inactive

What do the screens show for `CC(=O)N1Cc2cc(C(=O)NCC(F)(F)F)nc(-c3cccc(-c4cc5ccccc5o4)c3)c2[C@@H]1CCO`?
PINK1 modulator: 4%; KB-3-1 cytotox: inconclusive; ALOX12 inh: inconclusive; KB-V1 MDR tox: 23µM*

What do the screens show for `CCN(Cc1cccs1)C(=O)CCc1ccccc1`?
ALOX12 inh: -1%

Results for COc1ccc(S(=O)(=O)N2CCc3ccccc32)cc1NC(C)=O ?
PINK1 modulator: 6%; KB-3-1 cytotox: 23µM*; SW480 rereplic: inconclusive; MCF10A rereplic: 8.2µM*; ALOX12 inh: 1%; KB-V1 MDR tox: inconclusive

What do the screens show for `CC1=CC(C)=Nc2ccccc2N1`?
KB-3-1 cytotox: inactive; SW480 rereplic: -10%; MCF10A rereplic: 21µM*; ALOX12 inh: -10%; KB-V1 MDR tox: inactive

How did CCOc1ccc(NC(=O)COc2ncnc3ccccc23)c([N+](=O)[O-])c1 do in these assays?
ALOX12 inh: -10%

Results for CCOc1ccc2nc(SCC(=O)c3ccc(C)s3)sc2c1 ?
PINK1 modulator: -2%; KB-3-1 cytotox: inactive; SW480 rereplic: -3%; MCF10A rereplic: 3%; ALOX12 inh: -17%; KB-V1 MDR tox: inactive

Results for CC(=O)N1N=C(c2ccccc2)CC1c1cn(C)c2ccccc12 (stereo unspecified) ?
PINK1 modulator: 3%; KB-3-1 cytotox: inactive; SW480 rereplic: 20%; MCF10A rereplic: 17%; ALOX12 inh: -6%; KB-V1 MDR tox: 23µM*

How did CC(=O)Nc1ccc(NC(=O)CSCc2nc3ccccc3c(=O)[nH]2)cc1 do in these assays?
ALOX12 inh: 9%

Screening results (PubChem BioAssay)
